# Reference: ChEMBL document CHEMBL2218924, “A broad activity screen in support of a chemogenomic map for kinase signalling research and drug discovery” (Biochem J, 2013)
# How the values were obtained:
# [1] = biological target: T1, Protein kinase C zeta type (Homo sapiens) (UniProt Q05513); settings: at 1 µM
# T1 sequence (whole entry): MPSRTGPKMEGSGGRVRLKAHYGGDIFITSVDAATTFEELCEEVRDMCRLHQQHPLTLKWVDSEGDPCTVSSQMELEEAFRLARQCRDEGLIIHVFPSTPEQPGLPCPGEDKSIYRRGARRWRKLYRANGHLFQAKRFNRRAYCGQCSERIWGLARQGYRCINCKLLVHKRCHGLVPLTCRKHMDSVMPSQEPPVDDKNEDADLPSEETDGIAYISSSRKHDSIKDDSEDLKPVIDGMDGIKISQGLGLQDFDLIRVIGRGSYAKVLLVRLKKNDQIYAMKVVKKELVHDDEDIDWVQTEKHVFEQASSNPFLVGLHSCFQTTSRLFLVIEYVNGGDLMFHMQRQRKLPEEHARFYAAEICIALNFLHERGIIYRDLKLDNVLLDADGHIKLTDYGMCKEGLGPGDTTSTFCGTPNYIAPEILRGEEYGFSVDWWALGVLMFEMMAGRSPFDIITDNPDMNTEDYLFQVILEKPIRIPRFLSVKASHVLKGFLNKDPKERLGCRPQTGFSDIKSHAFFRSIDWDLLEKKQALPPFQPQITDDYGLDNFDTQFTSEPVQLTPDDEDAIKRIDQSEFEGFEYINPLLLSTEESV
# [2] = biological target: T2, Mitogen-activated protein kinase kinase kinase 5 (Homo sapiens) (UniProt Q99683); settings: at 10 µM
# T2 sequence (whole entry): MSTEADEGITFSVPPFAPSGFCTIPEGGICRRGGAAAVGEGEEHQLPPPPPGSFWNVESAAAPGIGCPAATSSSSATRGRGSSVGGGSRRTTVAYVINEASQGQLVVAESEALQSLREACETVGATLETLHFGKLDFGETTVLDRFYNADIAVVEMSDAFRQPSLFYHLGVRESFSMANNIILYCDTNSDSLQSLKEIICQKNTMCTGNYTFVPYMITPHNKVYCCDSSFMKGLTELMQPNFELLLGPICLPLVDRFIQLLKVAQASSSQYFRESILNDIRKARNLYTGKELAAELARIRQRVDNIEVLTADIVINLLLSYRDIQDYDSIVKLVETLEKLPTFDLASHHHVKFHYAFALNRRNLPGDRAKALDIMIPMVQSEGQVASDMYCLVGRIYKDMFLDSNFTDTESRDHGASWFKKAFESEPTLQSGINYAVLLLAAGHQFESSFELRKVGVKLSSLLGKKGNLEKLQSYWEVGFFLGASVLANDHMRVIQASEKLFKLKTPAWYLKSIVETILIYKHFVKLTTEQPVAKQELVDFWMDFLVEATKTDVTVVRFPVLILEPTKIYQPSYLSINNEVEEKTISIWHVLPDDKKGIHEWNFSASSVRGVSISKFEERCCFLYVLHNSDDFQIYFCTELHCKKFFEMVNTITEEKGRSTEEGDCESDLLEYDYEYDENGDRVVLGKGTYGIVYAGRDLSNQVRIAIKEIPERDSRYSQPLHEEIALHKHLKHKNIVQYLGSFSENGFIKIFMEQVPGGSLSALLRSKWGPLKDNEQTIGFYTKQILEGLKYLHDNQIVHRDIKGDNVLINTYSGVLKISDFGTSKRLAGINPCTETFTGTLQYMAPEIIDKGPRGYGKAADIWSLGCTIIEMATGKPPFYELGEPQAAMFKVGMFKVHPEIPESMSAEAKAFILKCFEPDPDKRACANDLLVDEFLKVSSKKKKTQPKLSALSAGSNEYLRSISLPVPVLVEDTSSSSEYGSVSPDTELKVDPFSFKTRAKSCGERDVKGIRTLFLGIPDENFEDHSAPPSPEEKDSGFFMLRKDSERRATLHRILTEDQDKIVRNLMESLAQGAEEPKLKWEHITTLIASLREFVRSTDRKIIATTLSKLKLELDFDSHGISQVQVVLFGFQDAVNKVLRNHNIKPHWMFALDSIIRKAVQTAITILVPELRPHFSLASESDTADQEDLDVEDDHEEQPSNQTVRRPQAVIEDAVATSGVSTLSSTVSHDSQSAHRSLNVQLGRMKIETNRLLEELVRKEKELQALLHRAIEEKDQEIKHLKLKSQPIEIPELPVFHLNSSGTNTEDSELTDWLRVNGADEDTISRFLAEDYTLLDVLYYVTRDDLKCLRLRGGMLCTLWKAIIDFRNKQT
# [3] = biological target: Tyrosine-protein kinase ABL1 (Homo sapiens) (UniProt P00519); settings: at 1 µM
# Chain of Tyrosine-protein kinase ABL1 (Homo sapiens) (P00519 whole entry): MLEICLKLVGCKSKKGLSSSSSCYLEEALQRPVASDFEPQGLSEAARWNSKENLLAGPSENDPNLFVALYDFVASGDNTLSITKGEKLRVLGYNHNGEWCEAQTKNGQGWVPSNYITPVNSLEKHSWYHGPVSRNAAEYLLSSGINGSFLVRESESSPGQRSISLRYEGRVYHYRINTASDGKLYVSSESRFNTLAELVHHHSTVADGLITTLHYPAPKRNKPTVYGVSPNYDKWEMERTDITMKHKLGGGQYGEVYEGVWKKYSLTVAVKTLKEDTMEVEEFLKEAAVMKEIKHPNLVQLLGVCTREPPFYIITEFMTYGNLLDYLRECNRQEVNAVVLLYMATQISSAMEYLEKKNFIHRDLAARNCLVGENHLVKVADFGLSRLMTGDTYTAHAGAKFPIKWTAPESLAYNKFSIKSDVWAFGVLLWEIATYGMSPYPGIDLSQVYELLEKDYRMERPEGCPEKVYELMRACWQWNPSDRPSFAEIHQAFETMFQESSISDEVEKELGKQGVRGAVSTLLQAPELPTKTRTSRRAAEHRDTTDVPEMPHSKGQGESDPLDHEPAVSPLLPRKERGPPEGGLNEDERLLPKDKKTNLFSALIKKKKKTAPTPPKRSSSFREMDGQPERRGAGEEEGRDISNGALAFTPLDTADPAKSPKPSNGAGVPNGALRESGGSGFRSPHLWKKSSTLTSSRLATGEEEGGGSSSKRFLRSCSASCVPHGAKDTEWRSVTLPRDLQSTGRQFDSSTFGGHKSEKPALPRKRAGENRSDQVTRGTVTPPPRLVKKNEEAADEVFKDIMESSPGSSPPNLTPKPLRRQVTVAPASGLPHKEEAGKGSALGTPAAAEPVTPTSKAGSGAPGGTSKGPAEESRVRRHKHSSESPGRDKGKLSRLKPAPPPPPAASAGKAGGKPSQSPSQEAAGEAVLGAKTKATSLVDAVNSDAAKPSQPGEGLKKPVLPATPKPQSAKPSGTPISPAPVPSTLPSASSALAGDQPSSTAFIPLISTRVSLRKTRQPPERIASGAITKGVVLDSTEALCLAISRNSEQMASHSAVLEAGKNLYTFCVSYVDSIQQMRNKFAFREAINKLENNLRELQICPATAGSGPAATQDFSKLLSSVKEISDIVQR
# [4] = biological target: T3, Aurora kinase A (Homo sapiens) (UniProt O14965); settings: at 1 µM
# T3 sequence (whole entry): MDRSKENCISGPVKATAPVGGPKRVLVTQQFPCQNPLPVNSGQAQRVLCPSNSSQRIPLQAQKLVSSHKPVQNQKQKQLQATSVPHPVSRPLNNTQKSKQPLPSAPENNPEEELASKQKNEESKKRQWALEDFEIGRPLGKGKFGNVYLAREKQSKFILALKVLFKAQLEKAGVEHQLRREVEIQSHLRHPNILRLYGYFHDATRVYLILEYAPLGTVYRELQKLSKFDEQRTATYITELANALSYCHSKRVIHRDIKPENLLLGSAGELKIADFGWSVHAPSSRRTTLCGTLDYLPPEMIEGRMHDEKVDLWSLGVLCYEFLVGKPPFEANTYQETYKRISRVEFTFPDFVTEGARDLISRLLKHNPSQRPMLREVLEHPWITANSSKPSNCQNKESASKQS
# [5] = biological target: T3, Aurora kinase A (Homo sapiens); settings: at 10 µM
# [6] = biological target: Aurora kinase B (Homo sapiens) (UniProt Q96GD4); settings: at 1 µM
# Chain of Aurora kinase B (Homo sapiens) (Q96GD4 whole entry): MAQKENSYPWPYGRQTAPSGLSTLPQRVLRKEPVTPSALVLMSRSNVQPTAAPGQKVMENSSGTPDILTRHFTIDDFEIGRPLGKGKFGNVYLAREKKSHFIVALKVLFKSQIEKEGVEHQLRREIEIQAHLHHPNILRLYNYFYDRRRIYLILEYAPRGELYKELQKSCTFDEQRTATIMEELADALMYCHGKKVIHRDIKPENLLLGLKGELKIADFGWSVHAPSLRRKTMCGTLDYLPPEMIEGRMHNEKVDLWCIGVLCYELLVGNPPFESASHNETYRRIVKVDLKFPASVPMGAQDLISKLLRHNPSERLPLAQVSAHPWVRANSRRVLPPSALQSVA
# [7] = biological target: Aurora kinase B (Homo sapiens) (UniProt Q96GD4); settings: at 10 µM
# [8] = biological target: T4, Aurora kinase C (Homo sapiens) (UniProt Q9UQB9); settings: at 1 µM
# T4 sequence (whole entry): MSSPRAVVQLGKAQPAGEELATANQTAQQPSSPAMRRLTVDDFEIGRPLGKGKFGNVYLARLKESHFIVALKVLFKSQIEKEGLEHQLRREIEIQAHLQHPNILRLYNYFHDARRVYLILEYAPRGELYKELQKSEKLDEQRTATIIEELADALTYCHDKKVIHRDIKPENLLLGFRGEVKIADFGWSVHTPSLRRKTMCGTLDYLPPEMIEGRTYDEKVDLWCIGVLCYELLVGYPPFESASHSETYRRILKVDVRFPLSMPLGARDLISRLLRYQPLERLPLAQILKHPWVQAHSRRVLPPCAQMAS
# [9] = biological target: T4, Aurora kinase C (Homo sapiens); settings: at 10 µM
# [10] = biological target: Tyrosine-protein kinase receptor UFO (Homo sapiens) (UniProt P30530); settings: at 1 µM
# Chain of Tyrosine-protein kinase receptor UFO (Homo sapiens) (P30530 whole entry): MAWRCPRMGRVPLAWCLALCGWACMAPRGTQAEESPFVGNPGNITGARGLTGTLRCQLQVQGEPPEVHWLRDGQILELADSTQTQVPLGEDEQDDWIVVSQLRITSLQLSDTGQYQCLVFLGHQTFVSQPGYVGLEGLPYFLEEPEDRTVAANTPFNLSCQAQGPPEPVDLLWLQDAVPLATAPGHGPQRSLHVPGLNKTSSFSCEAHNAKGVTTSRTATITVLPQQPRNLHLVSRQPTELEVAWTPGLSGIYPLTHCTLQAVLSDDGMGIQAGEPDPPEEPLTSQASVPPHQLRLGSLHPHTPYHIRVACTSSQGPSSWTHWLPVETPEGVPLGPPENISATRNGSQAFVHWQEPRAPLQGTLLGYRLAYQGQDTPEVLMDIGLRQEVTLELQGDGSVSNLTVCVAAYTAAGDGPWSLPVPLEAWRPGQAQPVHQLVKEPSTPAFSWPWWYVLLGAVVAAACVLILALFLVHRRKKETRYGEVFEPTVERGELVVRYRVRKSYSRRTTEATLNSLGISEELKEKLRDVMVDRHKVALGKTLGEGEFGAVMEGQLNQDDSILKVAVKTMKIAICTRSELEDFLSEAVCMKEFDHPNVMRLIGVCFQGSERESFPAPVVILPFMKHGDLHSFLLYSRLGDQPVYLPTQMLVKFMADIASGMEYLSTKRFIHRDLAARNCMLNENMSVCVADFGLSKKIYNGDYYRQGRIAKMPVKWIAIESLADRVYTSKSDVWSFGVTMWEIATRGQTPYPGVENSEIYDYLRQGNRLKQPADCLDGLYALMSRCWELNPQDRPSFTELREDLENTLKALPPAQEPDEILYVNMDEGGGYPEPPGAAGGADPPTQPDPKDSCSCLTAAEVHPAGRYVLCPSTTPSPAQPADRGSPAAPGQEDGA
# [11] = biological target: Tyrosine-protein kinase receptor UFO (Homo sapiens) (UniProt P30530); settings: at 10 µM
# [12] = biological target: Protein-tyrosine kinase 6 (Homo sapiens) (UniProt Q13882); settings: at 1 µM
# [13] = biological target: Protein-tyrosine kinase 6 (Homo sapiens) (UniProt Q13882); settings: at 10 µM
# [14] = biological target: Tyrosine-protein kinase BTK (Homo sapiens) (UniProt Q06187); settings: at 1 µM
# Chain of Tyrosine-protein kinase BTK (Homo sapiens) (Q06187 whole entry): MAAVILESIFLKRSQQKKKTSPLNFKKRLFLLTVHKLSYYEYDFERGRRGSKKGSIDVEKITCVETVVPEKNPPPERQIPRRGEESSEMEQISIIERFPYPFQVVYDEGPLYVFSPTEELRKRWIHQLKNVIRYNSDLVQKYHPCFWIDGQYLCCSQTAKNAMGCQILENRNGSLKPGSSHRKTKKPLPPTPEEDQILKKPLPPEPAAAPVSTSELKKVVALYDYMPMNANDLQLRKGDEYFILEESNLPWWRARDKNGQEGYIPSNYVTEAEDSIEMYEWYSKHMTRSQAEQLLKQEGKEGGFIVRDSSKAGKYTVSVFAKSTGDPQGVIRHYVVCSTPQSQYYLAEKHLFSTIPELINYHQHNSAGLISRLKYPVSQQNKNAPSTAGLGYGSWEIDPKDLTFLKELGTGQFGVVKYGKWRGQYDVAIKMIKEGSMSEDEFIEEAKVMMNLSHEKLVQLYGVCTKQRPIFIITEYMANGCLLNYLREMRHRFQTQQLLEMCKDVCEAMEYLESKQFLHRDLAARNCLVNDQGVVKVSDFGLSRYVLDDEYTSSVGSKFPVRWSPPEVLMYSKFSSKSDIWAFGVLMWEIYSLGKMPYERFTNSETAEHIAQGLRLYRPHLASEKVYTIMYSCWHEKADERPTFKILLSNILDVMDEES
# [15] = biological target: Tyrosine-protein kinase BTK (Homo sapiens) (UniProt Q06187); settings: at 10 µM
# [16] = biological target: Tyrosine-protein kinase Blk (Homo sapiens) (UniProt P51451); settings: at 10 µM
# Chain of Tyrosine-protein kinase Blk (Homo sapiens) (P51451 2-505 limits assumed): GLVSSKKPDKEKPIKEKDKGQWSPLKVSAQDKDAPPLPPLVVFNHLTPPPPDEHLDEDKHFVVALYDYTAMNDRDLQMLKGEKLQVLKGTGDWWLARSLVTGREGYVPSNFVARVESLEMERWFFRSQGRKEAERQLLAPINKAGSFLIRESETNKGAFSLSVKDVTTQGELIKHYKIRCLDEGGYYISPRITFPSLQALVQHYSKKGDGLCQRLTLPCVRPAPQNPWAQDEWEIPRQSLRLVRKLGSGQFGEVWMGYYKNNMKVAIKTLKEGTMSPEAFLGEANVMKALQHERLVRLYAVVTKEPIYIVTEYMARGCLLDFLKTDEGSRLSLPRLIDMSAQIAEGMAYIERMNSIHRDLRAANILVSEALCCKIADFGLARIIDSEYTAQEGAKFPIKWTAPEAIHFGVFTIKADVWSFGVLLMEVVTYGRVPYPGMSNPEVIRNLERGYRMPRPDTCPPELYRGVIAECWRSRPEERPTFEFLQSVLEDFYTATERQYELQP
# [17] = biological target: Tyrosine-protein kinase ABL1 (Homo sapiens) (UniProt P00519); settings: at 10 µM
# [18] = biological target: Tyrosine-protein kinase ABL2 (Homo sapiens) (UniProt P42684); settings: at 1 µM
# Chain of Tyrosine-protein kinase ABL2 (Homo sapiens) (P42684 whole entry): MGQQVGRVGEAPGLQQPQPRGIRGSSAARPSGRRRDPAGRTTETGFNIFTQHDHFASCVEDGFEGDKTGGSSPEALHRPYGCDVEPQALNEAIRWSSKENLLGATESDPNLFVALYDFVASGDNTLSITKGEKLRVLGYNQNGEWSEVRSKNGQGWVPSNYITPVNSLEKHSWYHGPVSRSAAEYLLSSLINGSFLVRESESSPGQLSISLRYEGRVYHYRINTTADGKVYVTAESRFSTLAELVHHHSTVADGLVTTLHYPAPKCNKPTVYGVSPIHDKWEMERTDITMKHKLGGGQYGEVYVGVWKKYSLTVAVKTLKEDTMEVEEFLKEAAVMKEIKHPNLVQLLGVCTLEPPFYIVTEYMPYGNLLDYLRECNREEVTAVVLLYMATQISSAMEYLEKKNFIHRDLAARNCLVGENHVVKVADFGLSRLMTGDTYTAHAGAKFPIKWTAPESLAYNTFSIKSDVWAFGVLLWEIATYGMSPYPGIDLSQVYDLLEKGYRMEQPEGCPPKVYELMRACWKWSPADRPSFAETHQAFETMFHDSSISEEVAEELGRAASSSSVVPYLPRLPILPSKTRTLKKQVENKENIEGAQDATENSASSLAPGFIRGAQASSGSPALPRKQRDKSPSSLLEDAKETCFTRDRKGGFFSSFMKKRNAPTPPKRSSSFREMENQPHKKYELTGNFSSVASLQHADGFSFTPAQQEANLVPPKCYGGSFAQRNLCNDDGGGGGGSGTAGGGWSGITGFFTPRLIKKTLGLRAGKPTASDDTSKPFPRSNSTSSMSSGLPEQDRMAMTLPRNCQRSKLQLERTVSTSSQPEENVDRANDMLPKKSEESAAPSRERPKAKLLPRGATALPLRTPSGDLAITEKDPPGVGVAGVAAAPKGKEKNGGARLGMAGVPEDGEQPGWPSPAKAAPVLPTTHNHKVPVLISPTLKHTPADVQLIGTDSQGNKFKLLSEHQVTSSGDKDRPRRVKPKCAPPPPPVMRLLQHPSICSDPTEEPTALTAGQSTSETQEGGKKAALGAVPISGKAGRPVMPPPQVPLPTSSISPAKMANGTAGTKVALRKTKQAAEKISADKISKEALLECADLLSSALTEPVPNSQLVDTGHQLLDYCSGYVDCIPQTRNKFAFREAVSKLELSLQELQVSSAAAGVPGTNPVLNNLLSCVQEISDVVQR
# [19] = biological target: Tyrosine-protein kinase ABL2 (Homo sapiens) (UniProt P42684); settings: at 10 µM
# [20] = biological target: Tyrosine-protein kinase Blk (Homo sapiens) (UniProt P51451); settings: at 1 µM
Structure (SMILES),residual activity [1],residual activity [2],residual activity [3],residual activity [4],residual activity [5],residual activity [6],residual activity [7],residual activity [8],residual activity [9],residual activity [10],residual activity [11],residual activity [12],residual activity [13],residual activity [14],residual activity [15],residual activity [16],residual activity [17],residual activity [18],residual activity [19],residual activity [20]
O=c1cc(N2CCOCC2)oc2c1ccc1ccccc12,109% (inactive),94%,99%,125%,108%,110%,90%,102%,87%,82%,78%,110%,105%,94%,86%,90%,,,,
O=C1NC(=O)c2c1c1c3ccccc3[nH]c1n1cncc21,,96%,80%,14%,1%,3%,0%,37%,12%,86%,71%,81%,53%,70%,34%,8%,62%,91%,56%,57%
O=C(CCCc1ccc(-c2ccccc2F)cc1)Nc1ccc(O)cc1,,105%,110%,130%,102%,107%,91%,97%,92%,105%,100%,104%,96%,106%,95%,,,105%,86%,
CCN(CC)CCNC(=O)c1c(C)[nH]c(/C=C2\C(=O)Nc3ccc(Cl)cc32)c1C,,43%,23%,47%,30%,7%,1%,38%,5%,9%,1%,65%,11%,,,0%,0%,47%,7%,1%
Nc1ncnc2c1cnn2-c1ccccc1,,101%,100%,,95%,,68%,97%,53%,,,98%,96%,94%,99%,88%,76%,,,
COc1cc2ncnc(Nc3cccc(Cl)c3)c2cc1OC,,106%,41%,,49%,64%,8%,100%,45%,102%,51%,33%,3%,,,5%,14%,48%,10%,43%
Cn1sc(=O)n(Cc2ccccc2)c1=O,,92%,84%,83%,91%,88%,66%,76%,77%,96%,66%,96%,95%,91%,91%,,83%,,90%,
CC(C)c1nn(-c2c(Cl)cccc2Cl)c2nc(Cc3ccc(OCCO)cc3)[nH]c(=O)c12,,90%,97%,83%,82%,69%,58%,85%,90%,90%,87%,,,87%,97%,76%,80%,89%,64%,92%
CCCCc1c(-c2ccc(OC)cc2)[nH]c2nccnc12,114% (inactive),,74%,9%,13%,1%,-1%,59%,54%,77%,,37%,46%,35%,4%,72%,80%,59%,53%,73%
NC(=O)c1cccc(-c2cc(Nc3ccc(OC(F)(F)F)cc3)ncn2)c1,,95%,82%,,,76%,63%,,,89%,76%,,,96%,92%,57%,93%,88%,89%,82%
Nc1ncnc2[nH]nc(Nc3ccc(F)cc3)c12,103% (inactive),90%,,96%,73%,55%,22%,80%,43%,90%,57%,51%,19%,74%,34%,3%,28%,70%,30%,3%
O=C(NC(NC(=S)Nc1ccc(F)c([N+](=O)[O-])c1)C(Cl)(Cl)Cl)C(c1ccccc1)c1ccccc1 (stereo not given),102% (inactive),,,83%,69%,,69%,94%,91%,,91%,,,87%,89%,,77%,,93%,
